# Pf growth 96h – P. falciparum growth inhibition at 96 hour, primary screen for plastid delayed-death inhibitors; P. falciparum luciferase reporter growth, 96 h; Potency, µM (series often up to 28.7 µM), without a hit: top-dose activity change, negative = inhibition, usual class: inhibitors; 6.9% of 320,000 active; AID 504834; also: potency is read from the fitted curve at half-maximal effect
#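 Cell-based qHTS: luciferase-tagged P. falciparum in erythrocytes (2% hematocrit, 0.05% parasitemia final) incubated with compounds for 96 hours, 37 C, 5% CO2; luciferase detection reagent then added and luminescence measured.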
# Giardia FBPA inh – Giardia lamblia aldolase inhibition; 0.71% of 290,000 active; Potency, µM (series often up to 59.6 µM), inactives show at the highest dose activity, negative = inhibition, usual class: inhibitors; purified Giardia FBPA; also: potency is read from the fitted curve at half-maximal effect; nearly all actives have a fitted effect of over 55% in size
# Target sequence (A8B2U2 whole entry, looked up): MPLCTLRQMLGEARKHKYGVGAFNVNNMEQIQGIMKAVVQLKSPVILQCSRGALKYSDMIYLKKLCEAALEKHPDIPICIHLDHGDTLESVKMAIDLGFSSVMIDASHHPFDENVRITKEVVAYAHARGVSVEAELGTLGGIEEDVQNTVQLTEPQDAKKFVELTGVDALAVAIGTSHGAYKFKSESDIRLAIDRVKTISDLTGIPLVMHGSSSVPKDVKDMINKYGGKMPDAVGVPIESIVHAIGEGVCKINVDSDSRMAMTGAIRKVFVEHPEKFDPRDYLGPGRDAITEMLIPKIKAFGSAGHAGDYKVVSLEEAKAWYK
#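 Giardia FBPA (40 nM reagent) was preincubated 10 min at RT with compound (up to 57.5 uM final), then substrate plus GAPDH/TPI/NAD/arsenate coupling system with diaphorase/resazurin was added; resorufin fluorescence (525/598 nm) was read after 20 min.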
# Pf growth 48h – P. falciparum growth inhibition at 48 hours (one generation); P. falciparum luciferase growth in erythrocytes, 48 h; Potency, µM (top dose mostly 28.7 µM), for the others: at the highest dose activity change, negative = inhibition, most hits filed as inhibitors; 5.9% of 310,000 active; AID 504832; also: potency is read from the fitted curve at half-maximal effect
#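 A one-generation exposure of luciferase-tagged malaria parasites in RPMI 1640/Albumax erythrocyte culture, 37 C and 5% CO2. Inhibition is inferred from decreased luminescence after adding detection reagent.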
# HCMV inh – blocks human cytomegalovirus replication; activity change, negative = inhibition, % at 57.5 µM; 4.5% of 410,000 active; AID 1259415; HFF cells, HCMV-luciferase reporter, 72 h; stronger effect = lower value; in the data active = activity change below about -60%; inconclusive = no clear call, values can overlap the other calls; inactive = above about -39%
#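 Luciferase read-out from HCMV-luciferase-infected HFFs (MOI 1 PFU/cell) 72 h post infection at 37C; compounds added after 16 h cell attachment; activity normalized between buffer-only basal and Salinomycin (10uM) inhibitor controls.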
# Sm TGR inh – S. mansoni TGR enzyme inhibition; Q962Y6; Potency, µM (top dose mostly 114 µM), for inactives: at the highest dose activity change, negative = inhibition, usual class: inhibitors; 3% of 360,000 active; AID 485364; purified TGR, DTNB reduction, TNB absorbance 405 nm; also: potency is read from the fitted curve at half-maximal effect; nearly all actives have a fitted effect of over 60% in size
#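 Kinetic colorimetric format: TGR-catalysed, NADPH-driven DTNB reduction monitored via TNB absorbance. Enzyme dispensed at 20 nM; compound exposure 15 min at room temperature before reaction start.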
# Numbers without * were called inactive; ? = inconclusive; . = no result shown; [ ] = dose if it differs, or a comment. A selection: hits, their analogues and other compounds. The true share with any hit is near 14%. Unless noted, calls follow the shape of the dose curve; as a rule, active = well fitted curve in the direction sought with a large enough effect; inconclusive = small, poorly fitted or top-dose-only effect, or another doubt; inactive = no such curve, though single readings can be large; an effect the other way counts as inactive or inconclusive. % is scaled to controls: 0 for no effect and ±100 for the full control effect.
SMILES,Pf growth 96h,Giardia FBPA inh,Pf growth 48h,HCMV inh,Sm TGR inh
COc1cc(C(=O)NCC2CCCN2S(=O)(=O)c2cccs2)cc(OC)c1OC (centres undefined),?,.,12µM*,29,-11%
O=C(c1cc(COc2c(F)cccc2F)on1)N1CCC(c2ccncc2)CC1,?,2%,?,-84*,3%
CCC(C)n1c(SCC(=O)Nc2cc(C)on2)nc2ccccc2c1=O (centres undefined),?,0%,?,-6,7%
N#CC(C(=O)Nc1ccc(Cl)c(Cl)c1)=C1Nc2ccccc2N1,2.6µM*,-5%,7%,-11,2%
CC(=O)Nc1ccc(OS(=O)(=O)c2ccc([N+](=O)[O-])cc2)cc1,1%,-13%,13µM*,-62*,3%
O=C(NCc1ccccc1)c1ccc(/C=N/O)nc1,.,2%,0%,18,4%
COc1ccc(-c2csc(N(C)C(=O)c3cccs3)n2)cc1,-1%,-3%,87%,48,4%
O=C(Nc1ccc2nn(-c3ccc(Cl)cc3)nc2c1)c1cc2ccccc2o1,.,.,.,-4,2%
Cc1cc(C)c(C(=O)N2CCCC(N3CCN(c4ccc(F)cc4)CC3)C2)o1 (centres undefined),7%,-1%,?,-69*,4%
O=C(NNc1cc(Br)c(O)c(Br)c1)c1ccccc1,-23%,?,26%,?,18µM*
c1ccc(Cn2c(Sc3nnnn3-c3ccccc3)nnc2-c2ccccc2)cc1,?,5%,1.9µM*,11,4%
O=C(Nc1ccncc1)c1ccc(Br)cc1,-10%,6%,?,-35,0%
Cc1ccc([C@H]2C(C(=O)O)=CCN2S(=O)(=O)c2ccc(C)cc2)cc1,.,.,.,2,.
Cc1cc(=O)oc2cc(Oc3ccc([N+](=O)[O-])cc3[N+](=O)[O-])ccc12,?,-5%,7%,3,50µM*
Cc1cc(C)n(CC(=O)NNC(=O)CCCOc2ccc(Cl)cc2C)n1,3%,.,61%,-61*,5%
CCC(=O)N(CCC(Cc1ccccc1)c1ccc2c(c1)OCO2)Cc1ccccc1F (centres undefined),12µM*,7%,?,-25,10%
COc1cccc(/C=C2\SC(=S)N(CCCC(=O)Nc3ccc(C(=O)O)cc3)C2=O)c1,8.3µM*,.,?,-80*,-23%
O=C(Nc1ccc(S(=O)(=O)N2CCCCC2c2cccnc2)cc1)c1ccccc1F (centres undefined),?,-10%,?,-16,2%
COc1ccccc1-c1nc(SCC(=O)NCc2ccc(C)cc2)c2c(=O)n(C)c(=O)n(C)c2n1,.,.,.,-15,?
COc1cc(O)c(C(=O)CC(=O)c2ccncc2)c(OC)c1,.,.,.,-22,.
O=C(O)CCCN1C(=O)C2C3C=CC(C2C1=O)C1C(=O)N(CCCC(=O)O)C(=O)C31 (centres undefined),20%,-9%,7%,-4,-1%
Cc1cc(S(=O)(=O)NCc2cccnc2)ccc1F,-2%,10%,37%,-9,7%
COc1ccc(N2CN=C3SCC(=O)N3C2)cc1,8%,-21%,15%,29,-32%
COc1ccc2nc(NC(=O)C3CCN(S(=O)(=O)c4cccs4)CC3)sc2c1,.,-3%,13µM*,-97*,-1%
COCCN1CC(=O)N2C(c3cccc(C)c3)c3[nH]c4ccccc4c3C[C@H]2C1=O (some centres undefined),12µM*,-2%,13µM*,92,1%
SMILES,Pf growth 96h,Giardia FBPA inh,Pf growth 48h,HCMV inh,Sm TGR inh
O=C(O)c1ccc(CN2C(=O)c3ccc(C(=O)O)cc3C2=O)cc1,46%,11%,22%,27,-9%
Cc1ccc(C)c(OCC(O)CN2CCN(CCN3C(=O)c4cccc5cccc(c45)C3=O)CC2)c1 (centres undefined),-25%,0%,-108%,-84*,-2%
O=C1/C(=C\c2cccnc2)N2CCC1CC2,9.3µM*,-3%,?,-7,2%
Cc1cc(-c2csc(NC(=O)c3ccc(C#N)cc3)n2)c(C)n1Cc1ccco1,-23%,-12%,?,-11,-7%
c1cnc2c(-c3nccc4c3[nH]c3ccccc34)cccc2c1,.,1%,.,.,.
COc1ccc(-c2n[nH]c(C)c2-c2ccc(Cl)cc2)c(O)c1,10µM*,-12%,8.3µM*,?,-20%
Cc1ccc(-c2nn(CCC(N)=O)c(=O)c3ccccc23)cc1,?,7%,3%,-8,3%
O=C(C[n+]1ccc(-c2cc(C(=O)Nc3cccc(C(F)(F)F)c3)c3ccccc3n2)cc1)c1cccc([N+](=O)[O-])c1,3.3µM*,-1%,?,-66*,45µM*
Cc1ccc2nc(N(Cc3cccnc3)C(=O)C3COc4ccccc4O3)sc2c1 (centres undefined),.,.,.,27,0%
Cn1nc([N+](=O)[O-])nc1Sc1ccc(Cl)cc1,-5%,-5%,?,-25,?
Cc1ccc(NC(=O)CSc2nc(O)cc(=O)n2-c2ccc(C)cc2)cc1,?,.,13µM*,-31,4%
O=C(CC1Oc2ccccc2NC1=O)NCc1ccccc1 (centres undefined),-5%,2%,.,-16,0%
COc1ccc(S(=O)(=O)NCc2ccncc2)cc1NC(=O)c1ccccc1F,-13%,.,-23%,-88*,-2%
COc1ccc2ccccc2c1C1CC(=O)N2CN(C3CCCCC3)CSC2=C1C#N (centres undefined),?,?,.,52,28µM*
COc1ccc(-n2c(/C=C3/C(=O)Nc4ccccc43)nc3ccccc3c2=O)cc1,-2%,-4%,-19%,?,7%
O=[N+]([O-])c1cccnc1N/N=C/c1ccccc1O,261%,0%,136%,-97*,-3%
C=C1CCN(Cc2ccccc2)S(=O)(=O)c2ccccc21,-20%,-25%,-9%,-22,-5%
O=C(COc1ccc(Cl)cc1)NNC(=O)c1ccccn1,?,?,5.2µM*,16,4%
COc1cc2ccc(C=O)cc2cc1OC,.,.,.,-27,.
COc1cccc(NC(=O)CN2C(=O)NC(C)(CCC(C)C)C2=O)c1 (centres undefined),17%,0%,10µM*,3,86%
N/C(=N\OC(=O)Cc1ccccc1[N+](=O)[O-])c1cccnc1,76%,2%,-8%,-1,.
CNc1cccc(-c2ccc(N3CCN(C)CC3)nc2)n1,.,.,.,73,.
Cc1ccsc1C1C=C(c2cccc(Br)c2)Nc2ncnn21 (centres undefined),12µM*,-3%,0%,.,?
C=CCNC(=S)NC(=O)c1ccc(C)c(Br)c1,29%,?,-14%[5.75 µM],-19,32µM*
Cc1ccc(S(=O)(=O)N2CCSC2c2ccco2)cc1 (centres undefined),?,?,-2%,24,45µM*
O=C([O-])c1ccccc1-[n+]1c(-c2ccccc2)cc(-c2ccccc2)cc1-c1ccccc1,4.7µM*,.,12µM*,?,0%

# Assay outcomes deposited in PubChem by National Center for Advancing Translational Sciences (NCATS).
